Data: publication PMC7862700, “An all-to-all approach to the identification of sequence-specific readers for epigenetic DNA modifications on cytosine”

Columns and labels:
Experiment in all cases: DAPPL (digital affinity profiling via proximity ligation, sequencing); 10 mM Tris-HCl pH 7.5, 50 mM NaCl, 1 mM DTT, 4% glycerol, room temperature, 30 min; GST-TFs on glutathione beads, 16-mer random dsDNA library, 0.1% formaldehyde crosslink after washing; high values mean tight binding
Conditions in all cases: protein: recombinant; tags: N-terminal GST; dsDNA, one strand shown
FLI1 = biological target: T1, FLI1 (Homo sapiens, UniProt Q01543 1-452)
T1 sequence: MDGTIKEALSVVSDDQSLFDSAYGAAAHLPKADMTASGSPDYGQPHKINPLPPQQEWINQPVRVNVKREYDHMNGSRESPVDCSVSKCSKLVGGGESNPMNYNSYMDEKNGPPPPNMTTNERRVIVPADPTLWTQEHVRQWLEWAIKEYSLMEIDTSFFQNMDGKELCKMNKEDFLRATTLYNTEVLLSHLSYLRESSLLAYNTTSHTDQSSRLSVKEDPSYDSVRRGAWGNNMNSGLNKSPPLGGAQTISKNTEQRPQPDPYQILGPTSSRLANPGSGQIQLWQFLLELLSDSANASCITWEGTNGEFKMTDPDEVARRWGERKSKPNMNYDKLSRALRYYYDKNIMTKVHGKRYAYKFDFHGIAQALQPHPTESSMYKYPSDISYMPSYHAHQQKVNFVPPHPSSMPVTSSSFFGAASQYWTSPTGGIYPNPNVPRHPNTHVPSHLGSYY
Method in brief: (§1)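 Binding signal is each hexamer's read frequency for a factor divided by its frequency in the tag-only sample. The factors were GST-fused human transcription factors from yeast, captured on glutathione beads, DNA-barcoded and pooled with that sample. Pools were incubated with 200 nmole of a random double-stranded 16-mer DNA library in Tris/NaCl/DTT/glycerol buffer at room temperature for 30 min, then washed, crosslinked with 0.1% formaldehyde, proximity-ligated with BsaI/T4 ligase (1 h, 37 °C), PCR-amplified and sequenced on an Illumina NextSeq500.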

ELK1 = biological target: T2, ELK1 (Homo sapiens, UniProt P19419 1-428)
T2 sequence: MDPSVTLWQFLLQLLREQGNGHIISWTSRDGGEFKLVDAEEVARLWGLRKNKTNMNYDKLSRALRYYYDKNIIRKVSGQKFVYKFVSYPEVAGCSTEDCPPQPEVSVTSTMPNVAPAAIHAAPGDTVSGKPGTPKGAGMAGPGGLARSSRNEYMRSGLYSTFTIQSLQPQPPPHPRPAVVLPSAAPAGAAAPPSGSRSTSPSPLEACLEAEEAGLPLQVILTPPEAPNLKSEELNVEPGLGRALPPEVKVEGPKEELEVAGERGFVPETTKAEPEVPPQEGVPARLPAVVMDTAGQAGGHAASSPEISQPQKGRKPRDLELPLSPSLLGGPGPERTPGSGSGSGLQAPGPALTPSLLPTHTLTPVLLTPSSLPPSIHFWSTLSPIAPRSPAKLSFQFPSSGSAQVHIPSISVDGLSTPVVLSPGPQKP
Method in brief: as §1

GABPA = biological target: T3, GABPA (Homo sapiens, UniProt Q06546 1-454)
T3 sequence: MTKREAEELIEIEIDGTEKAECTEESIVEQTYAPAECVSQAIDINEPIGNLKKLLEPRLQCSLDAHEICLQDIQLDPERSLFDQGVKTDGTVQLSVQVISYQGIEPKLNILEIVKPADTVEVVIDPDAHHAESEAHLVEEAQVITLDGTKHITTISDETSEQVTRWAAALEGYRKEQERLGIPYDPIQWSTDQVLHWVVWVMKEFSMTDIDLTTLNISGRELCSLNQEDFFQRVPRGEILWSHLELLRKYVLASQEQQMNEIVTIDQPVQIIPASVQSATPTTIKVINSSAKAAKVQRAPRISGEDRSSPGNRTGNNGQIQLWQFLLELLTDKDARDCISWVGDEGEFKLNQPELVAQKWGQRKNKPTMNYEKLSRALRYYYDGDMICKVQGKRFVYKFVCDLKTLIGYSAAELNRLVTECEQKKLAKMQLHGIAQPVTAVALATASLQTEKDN
Method in brief: as §1

ERG = biological target: T4, ERG (Homo sapiens, UniProt P11308 1-479)
T4 sequence: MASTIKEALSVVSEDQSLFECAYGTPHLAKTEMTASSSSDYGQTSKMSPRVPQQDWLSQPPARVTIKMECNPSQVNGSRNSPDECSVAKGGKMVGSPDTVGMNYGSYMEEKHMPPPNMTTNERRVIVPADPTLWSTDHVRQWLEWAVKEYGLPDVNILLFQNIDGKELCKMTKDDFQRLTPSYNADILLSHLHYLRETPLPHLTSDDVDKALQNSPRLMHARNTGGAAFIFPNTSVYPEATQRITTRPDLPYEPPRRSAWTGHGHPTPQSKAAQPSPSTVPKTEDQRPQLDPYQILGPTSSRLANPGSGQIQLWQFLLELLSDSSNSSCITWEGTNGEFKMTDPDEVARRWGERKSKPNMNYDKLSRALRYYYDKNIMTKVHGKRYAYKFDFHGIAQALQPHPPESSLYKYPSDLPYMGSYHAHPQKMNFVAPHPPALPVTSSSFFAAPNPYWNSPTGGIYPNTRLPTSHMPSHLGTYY
Method in brief: as §1

ELF1 = ELF1 (Homo sapiens, UniProt P32519 1-619)
Sequence of ELF1 (P32519 whole entry): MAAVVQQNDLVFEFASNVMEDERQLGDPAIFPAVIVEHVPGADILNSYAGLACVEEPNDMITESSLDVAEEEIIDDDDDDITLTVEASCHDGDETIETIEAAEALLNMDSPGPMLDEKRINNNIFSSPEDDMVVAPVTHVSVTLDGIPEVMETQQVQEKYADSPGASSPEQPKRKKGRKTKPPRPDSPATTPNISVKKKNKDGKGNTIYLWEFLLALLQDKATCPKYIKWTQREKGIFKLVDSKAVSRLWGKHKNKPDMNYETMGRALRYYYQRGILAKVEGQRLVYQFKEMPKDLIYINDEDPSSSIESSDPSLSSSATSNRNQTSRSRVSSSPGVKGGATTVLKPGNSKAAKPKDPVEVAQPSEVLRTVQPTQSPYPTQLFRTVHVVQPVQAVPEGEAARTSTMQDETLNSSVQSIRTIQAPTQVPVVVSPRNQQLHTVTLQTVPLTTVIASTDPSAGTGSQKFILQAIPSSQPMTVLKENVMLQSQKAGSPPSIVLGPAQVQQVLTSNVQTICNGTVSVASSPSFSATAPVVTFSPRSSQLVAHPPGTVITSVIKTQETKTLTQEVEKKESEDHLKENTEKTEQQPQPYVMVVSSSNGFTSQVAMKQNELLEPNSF
Method in brief: as §1

EHF = biological target: T5, EHF (Homo sapiens, UniProt Q9NZC4 1-300)
T5 sequence: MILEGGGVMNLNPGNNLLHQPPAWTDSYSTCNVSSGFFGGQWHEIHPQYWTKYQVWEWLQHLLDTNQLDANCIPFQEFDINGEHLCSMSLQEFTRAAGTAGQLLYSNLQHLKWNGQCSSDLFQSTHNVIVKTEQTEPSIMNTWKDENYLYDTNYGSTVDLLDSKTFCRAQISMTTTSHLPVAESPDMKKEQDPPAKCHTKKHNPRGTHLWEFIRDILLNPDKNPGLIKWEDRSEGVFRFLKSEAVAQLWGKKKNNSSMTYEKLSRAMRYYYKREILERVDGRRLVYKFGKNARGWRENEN
Method in brief: as §1

SPI1 = SPI1 (Homo sapiens, UniProt P17947 1-270)
Method in brief: as §1

SPIB = SPIB (Homo sapiens, UniProt Q01892 1-262)
Sequence of SPIB (Q01892 whole entry): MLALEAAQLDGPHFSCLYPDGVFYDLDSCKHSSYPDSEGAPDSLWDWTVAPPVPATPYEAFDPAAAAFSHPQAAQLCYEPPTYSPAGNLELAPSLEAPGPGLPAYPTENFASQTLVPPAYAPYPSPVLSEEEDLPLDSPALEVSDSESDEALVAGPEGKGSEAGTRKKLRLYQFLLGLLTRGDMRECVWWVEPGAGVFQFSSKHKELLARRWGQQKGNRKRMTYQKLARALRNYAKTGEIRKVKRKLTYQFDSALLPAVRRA
Method in brief: as §1

ELK3 = biological target: T6, ELK3 (Homo sapiens, UniProt P41970 1-407)
T6 sequence: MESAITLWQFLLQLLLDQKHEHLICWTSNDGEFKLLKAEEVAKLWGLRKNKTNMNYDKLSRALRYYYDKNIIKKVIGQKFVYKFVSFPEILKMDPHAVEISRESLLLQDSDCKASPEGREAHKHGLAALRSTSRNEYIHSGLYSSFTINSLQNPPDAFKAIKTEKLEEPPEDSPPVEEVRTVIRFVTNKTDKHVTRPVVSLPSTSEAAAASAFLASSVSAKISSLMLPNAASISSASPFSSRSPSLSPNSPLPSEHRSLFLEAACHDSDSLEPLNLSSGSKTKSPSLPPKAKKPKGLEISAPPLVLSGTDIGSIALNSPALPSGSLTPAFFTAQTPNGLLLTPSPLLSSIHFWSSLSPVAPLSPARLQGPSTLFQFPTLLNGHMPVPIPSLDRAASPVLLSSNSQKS
Method in brief: as §1

Row | Sequence | binding signal (FLI1) | binding signal (ELK1) | binding signal (GABPA) | binding signal (ERG) | binding signal (ELF1) | binding signal (EHF) | binding signal (SPI1) | binding signal (SPIB) | binding signal (ELK3)
1 | GCCTAC | 1.18 fold enrichment (6-mer frequency, TF over GST control) | 1.17 fold enrichment (6-mer frequency, TF over GST control) | 1.28 fold enrichment (6-mer frequency, TF over GST control) | 1.25 fold enrichment (6-mer frequency, TF over GST control) | 1.21 fold enrichment (6-mer frequency, TF over GST control) | 1.25 fold enrichment (6-mer frequency, TF over GST control) | 1.18 fold enrichment (6-mer frequency, TF over GST control) | 1.21 fold enrichment (6-mer frequency, TF over GST control) | 1.1 fold enrichment (6-mer frequency, TF over GST control)
2 | CGACTC | 1.37 fold enrichment (6-mer frequency, TF over GST control) | 1.42 fold enrichment (6-mer frequency, TF over GST control) | 1.53 fold enrichment (6-mer frequency, TF over GST control) | 1.39 fold enrichment (6-mer frequency, TF over GST control) | 1.45 fold enrichment (6-mer frequency, TF over GST control) | 1.43 fold enrichment (6-mer frequency, TF over GST control) | 1.35 fold enrichment (6-mer frequency, TF over GST control) | 1.56 fold enrichment (6-mer frequency, TF over GST control) | 1.43 fold enrichment (6-mer frequency, TF over GST control)
3 | AAAAGC | 1.16 fold enrichment (6-mer frequency, TF over GST control) | 1.13 fold enrichment (6-mer frequency, TF over GST control) | 1.14 fold enrichment (6-mer frequency, TF over GST control) | 1.24 fold enrichment (6-mer frequency, TF over GST control) | 1.2 fold enrichment (6-mer frequency, TF over GST control) | 1.14 fold enrichment (6-mer frequency, TF over GST control) | 1.55 fold enrichment (6-mer frequency, TF over GST control) | 1.23 fold enrichment (6-mer frequency, TF over GST control) | 1.15 fold enrichment (6-mer frequency, TF over GST control)
4 | TTGGCA | 1.15 fold enrichment (6-mer frequency, TF over GST control) | 1.23 fold enrichment (6-mer frequency, TF over GST control) | 1.08 fold enrichment (6-mer frequency, TF over GST control) | 1.15 fold enrichment (6-mer frequency, TF over GST control) | 1.13 fold enrichment (6-mer frequency, TF over GST control) | 1.08 fold enrichment (6-mer frequency, TF over GST control) | 1.16 fold enrichment (6-mer frequency, TF over GST control) | 1.15 fold enrichment (6-mer frequency, TF over GST control) | 1.17 fold enrichment (6-mer frequency, TF over GST control)
5 | CTTAAC | 1.21 fold enrichment (6-mer frequency, TF over GST control) | 1.17 fold enrichment (6-mer frequency, TF over GST control) | 1.28 fold enrichment (6-mer frequency, TF over GST control) | 1.26 fold enrichment (6-mer frequency, TF over GST control) | 1.35 fold enrichment (6-mer frequency, TF over GST control) | 1.26 fold enrichment (6-mer frequency, TF over GST control) | 1.32 fold enrichment (6-mer frequency, TF over GST control) | 1.4 fold enrichment (6-mer frequency, TF over GST control) | 1.31 fold enrichment (6-mer frequency, TF over GST control)
6 | CCTATG | 1.14 fold enrichment (6-mer frequency, TF over GST control) | 1.31 fold enrichment (6-mer frequency, TF over GST control) | 1.31 fold enrichment (6-mer frequency, TF over GST control) | 1.14 fold enrichment (6-mer frequency, TF over GST control) | 1.27 fold enrichment (6-mer frequency, TF over GST control) | 1.14 fold enrichment (6-mer frequency, TF over GST control) | 1.21 fold enrichment (6-mer frequency, TF over GST control) | 1.19 fold enrichment (6-mer frequency, TF over GST control) | 1.18 fold enrichment (6-mer frequency, TF over GST control)
7 | CTAGCA | 1.28 fold enrichment (6-mer frequency, TF over GST control) | 1.26 fold enrichment (6-mer frequency, TF over GST control) | 1.2 fold enrichment (6-mer frequency, TF over GST control) | 1.18 fold enrichment (6-mer frequency, TF over GST control) | 1.26 fold enrichment (6-mer frequency, TF over GST control) | 1.23 fold enrichment (6-mer frequency, TF over GST control) | 1.14 fold enrichment (6-mer frequency, TF over GST control) | 1.24 fold enrichment (6-mer frequency, TF over GST control) | 1.33 fold enrichment (6-mer frequency, TF over GST control)
